DAX1 inh-1: DAX1 (NR0B1) inhibitors on StAR promoter, primary screen, cell-based, luminescence, SF-1 (NR5A1), full-length DAX-1; HEK293T StAR-luciferase reporter, SF-1/DAX-1 repression relief; inhibition, % at 6.8 µM; hit rate 1.1% among 370,000;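 active = inhibition above the mean over all tested compounds plus 3 SD, cut at about 3.6% in these data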;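 also: 0% = DAX-1 cells with DMSO and 100% = cells lacking DAX-1 with DMSO; higher inhibition means more luminescence from relief of DAX-1 repression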
hgDAF12 agonist: H. glycines DAF-12 receptor agonists, primary screen, cell-based, luminescence, HEK293, GAL4 fusion, UAS-luciferase | Nuclear hormone receptor DAF-12 (Heterodera glycines), GAL4 fusion | HEK293 GAL4-hgDAF12 UAS-luciferase reporter, agonist luminescence; normalized to butyrate control | activation, % at 6.8 µM | hit rate 1.8% among 370,000 | AID 687014, 2013;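 active = activation above a cutoff set at the mean of all screened compounds plus 3 SD, cut at about 10% in these data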;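 also: 0% = DMSO wells and 100% = sodium butyrate wells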
DAX1 inh-2: DAX1 (NR0B1) inhibitors, primary screen, cell-based, HEK293, Gal4-DAX1, luciferase luminescence; Nuclear receptor subfamily 0 group B member 1 (Homo sapiens), P51843; HEK293 Gal4-DAX1 luciferase reporter; inhibition, % at 6.75 µM; hit rate 0.99% among 340,000; AID 504766, 2011;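 active = inhibition above the mean over all tested compounds plus 3 SD, cut at about 4.2% in these data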;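 also: 0% = DAX1-transfected cells with DMSO and 100% = empty-vector control cells with DMSO; inhibition shows as a rise in luminescence from relieved DAX1 repression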
hcDAF-12 act: H. contortus DAF-12 nuclear receptor activators, primary screen, cell-based, luminescence, HEK293, lit1-tk-luc reporter. activation, % at 6.8 µM. hit rate 1.4% among 370,000. AID 652067, 2013. HEK293 hcDAF-12 lit1-tk-luc reporter; 0% DMSO, 100% Δ7-dafachronic acid;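 active = activation above the mean of all tested compounds plus 3 SD, cut at about 5.5% in these data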;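 also: 100% = response to 3 µM Δ7-dafachronic acid high control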
ssDAF-12 act: S. stercoralis DAF-12 nuclear receptor activators, primary screen, cell-based, luminescence, HEK293, GRIP1 co-expression, lit1-tk-luc; AID 652126, 2013; activation, % at 6.8 µM; Nuclear hormone receptor DAF-12 (Strongyloides stercoralis); HEK293 ssDAF-12/GRIP1 lit1-tk-luc reporter; % of 3 µM dafachronic acid response; hit rate 1% among 370,000;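 active = activation above the mean over all tested compounds plus 3 SD, cut at about 0.9% in these data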;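 also: 0% = DMSO-only wells and 100% = 3 µM delta7-dafachronic acid wells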
DAX1 conf: DAX1 (NR0B1) inhibitors relieving SF-1 repression, confirmation, cell-based, luminescence, HEK293T, full-length DAX-1, SF-1 activated StAR promoter; shares compounds with DAX1 inh-1; HEK293T StAR-promoter luciferase reporter, SF-1/DAX-1 repression; inhibition, % at 6.8 µM; hit rate 87% among 2,400;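 active = inhibition above the average of every tested compound plus 3 SD, cut at about 3.8% in these data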;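 also: 0% = DAX-1 cells with DMSO and 100% = no DAX-1 control cells with DMSO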
SF1 AF2mut Luc: StAR reporter signal changes without DAX1, counter-screen for DAX1 inhibitor project, cell-based, luminescence, AF-2 mutant SF-1, transactivation. inhibition, % at 6.8 µM. shares compounds with DAX1 inh-1. HEK293 StAR-luciferase, SF-1 AF2 mutant. hit rate 78% among 2,400;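 active = inhibition above the mean of all tested compounds plus 3 SD, cut at about 3% in these data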;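 also: 0% = DAX-1 transfected cells with DMSO and 100% = cells without DAX-1 with DMSO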
LXRb hcDAF ctr: LXR agonists, Gal4 luciferase reporter, confirmation, counter-screen for hcDAF-12 agonist project, cell-based, luminescence, HEK293, H. contortus campaign. AID 743027, 2013. HEK293 Gal4-LXR tk-luc reporter, 24 h; normalized: DMSO 0%, positive control 100%. 3,400 tested, under 10 active. activation, % at 6.8 µM. shares compounds with hcDAF-12 act;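 active = mean percent activation of the reporter above a cutoff set as the average over tested compounds plus their standard deviation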
Target sequence (P55055 whole entry, looked up, the tested form may be a part): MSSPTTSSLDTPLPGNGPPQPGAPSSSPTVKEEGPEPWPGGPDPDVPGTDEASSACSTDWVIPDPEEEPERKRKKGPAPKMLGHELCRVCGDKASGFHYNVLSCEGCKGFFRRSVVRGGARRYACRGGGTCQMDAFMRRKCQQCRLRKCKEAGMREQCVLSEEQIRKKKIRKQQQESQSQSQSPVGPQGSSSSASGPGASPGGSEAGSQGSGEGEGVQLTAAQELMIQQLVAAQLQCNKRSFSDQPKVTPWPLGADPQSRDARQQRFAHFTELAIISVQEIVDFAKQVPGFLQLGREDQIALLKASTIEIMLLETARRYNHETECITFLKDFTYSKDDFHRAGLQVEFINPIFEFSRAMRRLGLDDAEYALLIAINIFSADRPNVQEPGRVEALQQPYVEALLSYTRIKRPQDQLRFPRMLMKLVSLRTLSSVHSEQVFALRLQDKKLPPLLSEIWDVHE
hcDAF12 conf: H. contortus DAF-12 receptor agonists, confirmation, cell-based, luminescence, HEK293, lit1-tk-luc, triplicate; shares compounds with hcDAF-12 act; HEK293 hcDAF-12 lit1-tk-luc reporter; % of Δ7-dafachronic acid response; activation, % at 6.8 µM; hit rate 61% among 3,400; AID 743032, 2013;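 active = mean activation across triplicate tests above the threshold derived from the earlier primary screen, cut at about 5.5% in these data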;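 also: 0% = DMSO only wells and 100% = 3 µM Δ7-dafachronic acid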
hgDAF12 conf: H. glycines DAF-12 receptor agonists, confirmation, cell-based, luminescence, HEK293, GAL4-LBD fusion; activation, % at 6.8 µM; AID 743050, 2013; HEK293 GAL4-hgDAF12 luciferase reporter, agonist mode; percent of butyrate response; shares compounds with hgDAF12 agonist; hit rate 80% among 3,300;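 active = mean activation over triplicate wells above the hit cutoff derived from the earlier primary screen, cut at about 11% in these data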;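 also: 0% = DMSO low control and 100% = 2 mM sodium butyrate high control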
LXR ag 2: LXR agonists, Gal4 luciferase reporter, confirmation, counter-screen for hgDAF-12 agonist project, cell-based, luminescence, HEK293, H. glycines campaign | 3,300 tested, under 10 active | activation, % at 6.8 µM | 24 h | shares compounds with hgDAF12 agonist | AID 743051, 2013;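 active = mean activation of the triplicate above a set limit carried over from the primary screen, none filed active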
* = called active by the depositor; nt = no result given. The list is not random: actives were taken first. Their share in the collection is about 4.1%.

SMILES	DAX1 inh-1	hgDAF12 agonist	DAX1 inh-2	hcDAF-12 act	ssDAF-12 act	DAX1 conf	SF1 AF2mut Luc	hgDAF12 conf	LXR ag 2	others
COc1cc(SC)ccc1C(=O)Nc1ccccn1	5.0*	19*	-3	10*	1.0*	9.6*	5.2*	14*	1	LXRb hcDAF ctr=2;hcDAF12 conf=7.2*
Cc1ccc(-c2nc3ccc(Cl)cn3c2Cc2cccc(F)c2)cc1	6.5*	21*	nt	1	0	9.7*	4.9*	11*	0
Oc1cccc2ccc(/C=C/c3ccccc3Br)nc12	0	6	3	2	0	nt	nt	nt	nt
CNc1cc(-c2cccc(N(C)C)c2)ncn1	7.2*	18*	nt	5	1.3*	16*	5.9*	15*	1
O=C(Nc1nccs1)c1cncc(Br)c1	6.3*	15*	1	7.9*	0	7.6*	6.3*	11*	0	LXRb hcDAF ctr=1;hcDAF12 conf=6.0*
CSc1cccc(NC(=O)COC(=O)c2ccccn2)c1	0	1	0	0	-1	nt	nt	nt	nt
COc1ccc(C=NNc2nc3ccccc3s2)cc1	11*	17*	-1	14*	0.9*	22*	12*	16*	1	LXRb hcDAF ctr=2;hcDAF12 conf=13*
CSc1ccc(/C=C/C(=O)Nc2ccccc2)cc1	14*	14*	-3	11*	1	6.8*	4.3*	16*	1	LXRb hcDAF ctr=2;hcDAF12 conf=7.4*
CN1[C@H](Cc2ccccc2)COc2cc(N3CCCC3)ccc2S1(=O)=O	-5	0	nt	-4	-2	nt	nt	nt	nt
COc1ccc(C2C(C(=O)N3CCCCC3C)CC(=O)N2c2ccc(OC)cc2)cc1 (centres undefined)	0	-1	nt	-3	0	nt	nt	nt	nt
CC(C)(C)NC(=O)C(c1cccnc1)N(C(=O)c1cccs1)c1ccc(C(C)(C)C)cc1 (centres undefined)	nt	1	nt	1	-1	nt	nt	nt	nt
CC(=O)c1ccc(NC(=O)c2ccc(C)c(Br)c2)cc1	4.9*	16*	3	5.7*	0	12*	9.4*	18*	1
COc1ccccc1C(=O)NNC(=O)C(=O)Nc1ccc(C)cc1	0	3	0	4	1	nt	nt	nt	nt
Cc1ccc2nc(-c3ccccc3)c(Cc3ccccn3)n2c1	5.1*	13*	nt	7.4*	1.4*	7.4*	6.2*	16*	0	LXRb hcDAF ctr=1;hcDAF12 conf=8.3*
CCOC(=O)c1c(C)[nH]c(N=Nc2cccc(OC)c2)c1C	4.9*	16*	3	5.9*	0	16*	8.0*	21*	1
CC(=O)Nc1ccc(/C(C)=N/NC(=O)c2ccncc2)cc1	0	2	0	-1	-1	nt	nt	nt	nt
O=C(Nc1ccc(NC(=O)c2ccco2)nc1)c1ccco1	5.9*	15*	-1	3	0	10*	2.9*	13*	1
COc1cccc(/C=N/n2c(SC)nnc2-c2ccccc2)c1OC	1	0	-1	-1	-1	nt	nt	nt	nt
Cc1nn(-c2nnc(NC3CCCCC3)nn2)c(C)c1Br	5.2*	18*	4	6.1*	1.8*	13*	8.3*	16*	1
NNC(=O)c1cccc(COc2ccc3c(c2)CCC3)c1	4.9*	22*	-5	5	1	15*	5.1*	22*	1
CCN(CC)C(=O)CC[C@@H]1CC[C@]2(CCCN(Cc3cccc4ccccc34)C2)O1	-1	1	nt	-3	-2	nt	nt	nt	nt
COc1cc(OC)cc(C(=O)Nn2cc(C(=O)Nc3ccc(F)cc3F)c3ccccc3c2=O)c1	0	2	-2	3	-1	nt	nt	nt	nt
c1ccc2sc(Nc3nc4cc5c(cc4s3)OCO5)nc2c1	5.4*	18*	3	7.4*	2.3*	12*	7.8*	17*	1	LXRb hcDAF ctr=1;hcDAF12 conf=8.2*
COc1cccc(C(=O)NCCS(=O)(=O)NCCc2ccc(OC)c(OC)c2)c1	-1	1	0	-1	-1	nt	nt	nt	nt
Cc1ccc(NC(=O)/C(Cl)=C/c2ccccc2)cc1C	7.0*	20*	2	9.7*	1.0*	20*	8.2*	21*	1	LXRb hcDAF ctr=2;hcDAF12 conf=8.4*
CC(=O)c1c(C)[nH]c(C(=O)OCC(=O)Nc2ccc([N+](=O)[O-])cc2Cl)c1C	0	-3	-1	-1	-1	nt	nt	nt	nt
C=CCOc1ccc(C2NC(=O)c3ccccc3O2)cc1OC (centres undefined)	1	1	0	0	0	nt	nt	nt	nt
O=C(Nc1cccc(CCc2ccccn2)c1)c1cc(F)c(F)cc1Cl	-1	0	3	-1	-1	nt	nt	nt	nt

Source: PubChem BioAssay (The Scripps Research Institute Molecular Screening Center)
